Data published in PubChem BioAssay (NCATS).
Several values for one entry are separate records, joined by “and”; a condition that tells them apart may be missing. Identical values can stand only once. Results filed as inconclusive are left out. Where a structure was tested more than once in an assay, its records may differ in their call. Activity calls are given as the source filed them. Unless noted, the call rests on the fitted dose curve.

How the values were obtained:
[1] = Cell Viability - LYMP2-007 (AID 979; active means well fitted curve in the direction sought with a large enough effect; an effect the other way counts as inactive or inconclusive;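 further: potency means the concentration at half of the fitted maximal effect; cells exposed to compound for 24 h before reading; nearly all actives have a fitted effect of over 60% in size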)
Outline: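 Acute toxicity is scored as a concentration-dependent fall in intracellular ATP in human lymphoblastoid cells treated 24 hr at 37 C, measured by luciferase luminescence; Hill-equation modelling yields AC50.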

[2] = molecular target: Estrogen receptor (Homo sapiens) (UniProt P03372); test: qHTS assay for small molecule antagonists of estrogen receptor alpha signaling (AID 588513; active means well fitted curve in the direction sought with a large enough effect in the signal ratio, with a control signal flat, not every such curve was filed as active; the % refers to the signal ratio; further: on the % scale 0 is the no-effect control and ±100 the full control effect)
Estrogen receptor (Homo sapiens), sequence (P03372 whole entry, looked up): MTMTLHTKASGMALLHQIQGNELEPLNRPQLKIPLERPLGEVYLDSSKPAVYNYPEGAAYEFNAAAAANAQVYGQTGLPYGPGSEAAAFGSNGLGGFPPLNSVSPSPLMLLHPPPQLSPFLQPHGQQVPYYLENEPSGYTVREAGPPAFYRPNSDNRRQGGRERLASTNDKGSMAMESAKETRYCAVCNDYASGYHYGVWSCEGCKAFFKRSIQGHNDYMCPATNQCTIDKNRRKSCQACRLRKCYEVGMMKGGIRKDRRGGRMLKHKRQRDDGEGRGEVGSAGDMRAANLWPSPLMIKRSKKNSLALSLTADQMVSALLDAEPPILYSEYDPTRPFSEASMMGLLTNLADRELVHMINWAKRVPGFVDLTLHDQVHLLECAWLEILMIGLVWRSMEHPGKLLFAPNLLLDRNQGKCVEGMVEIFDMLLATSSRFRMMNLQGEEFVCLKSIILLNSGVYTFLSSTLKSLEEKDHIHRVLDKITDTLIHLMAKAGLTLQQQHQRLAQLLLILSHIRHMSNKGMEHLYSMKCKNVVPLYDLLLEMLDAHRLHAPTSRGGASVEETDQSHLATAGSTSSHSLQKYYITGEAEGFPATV
Outline: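 ER-alpha-UAS-bla GripTite HEK 293 cells in medium with 2% charcoal/dextran-treated FBS were preincubated 4 h at 37 C, dosed with compound (1:2 titration), stimulated with 0.5nM 17-beta-estradiol for 18 h, then read by CCF4 beta-lactamase fluorescence.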

[3] = molecular target: Glucocorticoid receptor (Homo sapiens) (UniProt P04150); test: qHTS assay for small molecule agonists of glucocorticoid receptor signaling (AID 588532; active means well fitted curve in the direction sought with a large enough effect in the signal ratio, with a control signal flat; the % refers to the signal ratio;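 further: 100% = dexamethasone at 0.1 µM and 0% = DMSO only wells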); conditions: HeLa MMTV-bla, beta-lactamase ratio, agonist, 18 h; stronger effect = higher value; percent of dexamethasone control, DMSO zero
Glucocorticoid receptor (Homo sapiens), sequence (P04150 whole entry, looked up): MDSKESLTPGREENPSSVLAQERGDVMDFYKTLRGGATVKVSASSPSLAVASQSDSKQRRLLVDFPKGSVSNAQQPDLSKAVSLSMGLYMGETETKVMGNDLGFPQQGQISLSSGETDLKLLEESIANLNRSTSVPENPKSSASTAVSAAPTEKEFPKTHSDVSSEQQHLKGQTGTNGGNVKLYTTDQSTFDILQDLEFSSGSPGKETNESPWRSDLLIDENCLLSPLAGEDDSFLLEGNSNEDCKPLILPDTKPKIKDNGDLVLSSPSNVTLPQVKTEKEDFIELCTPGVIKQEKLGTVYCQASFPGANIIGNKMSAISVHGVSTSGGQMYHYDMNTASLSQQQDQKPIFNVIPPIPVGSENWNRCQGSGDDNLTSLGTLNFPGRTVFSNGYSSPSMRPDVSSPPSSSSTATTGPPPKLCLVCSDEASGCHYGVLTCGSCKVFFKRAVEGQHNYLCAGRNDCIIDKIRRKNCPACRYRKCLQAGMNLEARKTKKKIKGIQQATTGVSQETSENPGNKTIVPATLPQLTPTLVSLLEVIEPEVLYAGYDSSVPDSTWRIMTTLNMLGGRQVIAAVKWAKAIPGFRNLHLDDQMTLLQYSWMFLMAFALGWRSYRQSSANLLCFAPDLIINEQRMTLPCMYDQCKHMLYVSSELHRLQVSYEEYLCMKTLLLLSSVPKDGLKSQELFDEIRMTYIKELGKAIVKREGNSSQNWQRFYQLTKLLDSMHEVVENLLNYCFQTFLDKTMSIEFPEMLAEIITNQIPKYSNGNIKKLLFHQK
Outline: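 Using MMTV-bla HeLa cells in medium with 1% stripped FBS and 25 mM HEPES, compounds were titrated and incubated overnight-length (18 h). Beta-lactamase cleavage of CCF4 was quantified by dual-emission fluorescence.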

[4] = molecular target: Peroxisome proliferator-activated receptor delta (Homo sapiens) (UniProt Q03181); test: qHTS assay for small molecule agonists of peroxisome proliferator-activated receptor delta signaling (AID 588534);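 further: 0% = DMSO basal wells and 100% = positive control agonist at 10 µM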
Peroxisome proliferator-activated receptor delta (Homo sapiens), sequence (Q03181 whole entry, looked up): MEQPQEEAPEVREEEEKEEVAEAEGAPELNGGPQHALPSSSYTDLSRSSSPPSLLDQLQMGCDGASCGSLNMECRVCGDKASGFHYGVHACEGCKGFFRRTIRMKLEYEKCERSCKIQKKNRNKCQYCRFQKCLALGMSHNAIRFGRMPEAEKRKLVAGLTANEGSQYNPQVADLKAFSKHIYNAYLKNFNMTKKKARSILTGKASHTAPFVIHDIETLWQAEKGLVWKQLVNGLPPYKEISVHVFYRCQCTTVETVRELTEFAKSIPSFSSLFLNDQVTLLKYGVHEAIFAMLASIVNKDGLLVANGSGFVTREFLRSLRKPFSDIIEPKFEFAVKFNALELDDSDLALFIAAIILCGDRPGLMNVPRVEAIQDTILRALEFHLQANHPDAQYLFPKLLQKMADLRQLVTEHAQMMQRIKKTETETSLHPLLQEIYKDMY
Outline: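 Reporter cells were plated and held 5 hrs at 37 C before compounds were added. After 18 hrs at 37 C, CCF4 dye was loaded for 2 hrs at RT and fluorescence measured.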

[5] = molecular target: Peroxisome proliferator-activated receptor gamma (Homo sapiens) (UniProt P37231); test: qHTS assay for small molecule antagonists of peroxisome proliferator-activated receptor gamma signaling (AID 588537; active means well fitted inhibition curve with a large enough effect in the signal ratio, with a control signal flat, not every such curve was filed as active; the % refers to the signal ratio;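 further: reporter cells co-stimulated with 50 nM rosiglitazone agonist during compound treatment; % of control where 0% means no effect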)
Peroxisome proliferator-activated receptor gamma (Homo sapiens), sequence (P37231 whole entry, looked up): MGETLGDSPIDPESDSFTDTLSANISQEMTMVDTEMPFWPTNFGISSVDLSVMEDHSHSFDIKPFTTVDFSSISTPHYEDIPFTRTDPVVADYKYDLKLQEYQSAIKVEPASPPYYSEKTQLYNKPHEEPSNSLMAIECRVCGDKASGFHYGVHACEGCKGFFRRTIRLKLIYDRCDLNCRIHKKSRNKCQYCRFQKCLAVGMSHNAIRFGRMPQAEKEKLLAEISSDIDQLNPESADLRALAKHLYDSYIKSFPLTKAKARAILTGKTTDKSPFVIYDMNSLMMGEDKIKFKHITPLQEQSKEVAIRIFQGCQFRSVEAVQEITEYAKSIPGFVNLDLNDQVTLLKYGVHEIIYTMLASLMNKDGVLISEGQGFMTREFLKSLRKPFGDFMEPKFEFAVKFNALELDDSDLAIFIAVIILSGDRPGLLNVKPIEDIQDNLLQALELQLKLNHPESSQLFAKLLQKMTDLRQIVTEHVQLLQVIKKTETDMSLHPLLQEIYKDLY
Outline: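 Inhibitors of agonist-stimulated UAS-bla reporter activity were sought in HEK293 cells; rosiglitazone (50 nM) defined full signal and DMSO baseline. Curves fitted to Hill model gave IC50 and efficacy.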

[6] = molecular target: Thyroid hormone receptor beta (Homo sapiens) (UniProt P10828); test: qHTS assay for small molecule antagonists of thyroid hormone receptor beta signaling (AID 588547; active means well fitted inhibition curve with a large enough effect in the signal ratio, with a control signal flat, not every such curve was filed as active; the % refers to the signal ratio;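 further: cells stimulated with 0.4 nM T3 agonist during compound exposure; on the % scale 0 is the no-effect control and ±100 the full control effect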); conditions: TR-UAS-bla HEK293, beta-lactamase ratio, antagonist mode, 18 h
Thyroid hormone receptor beta (Homo sapiens), sequence (P10828 whole entry, looked up): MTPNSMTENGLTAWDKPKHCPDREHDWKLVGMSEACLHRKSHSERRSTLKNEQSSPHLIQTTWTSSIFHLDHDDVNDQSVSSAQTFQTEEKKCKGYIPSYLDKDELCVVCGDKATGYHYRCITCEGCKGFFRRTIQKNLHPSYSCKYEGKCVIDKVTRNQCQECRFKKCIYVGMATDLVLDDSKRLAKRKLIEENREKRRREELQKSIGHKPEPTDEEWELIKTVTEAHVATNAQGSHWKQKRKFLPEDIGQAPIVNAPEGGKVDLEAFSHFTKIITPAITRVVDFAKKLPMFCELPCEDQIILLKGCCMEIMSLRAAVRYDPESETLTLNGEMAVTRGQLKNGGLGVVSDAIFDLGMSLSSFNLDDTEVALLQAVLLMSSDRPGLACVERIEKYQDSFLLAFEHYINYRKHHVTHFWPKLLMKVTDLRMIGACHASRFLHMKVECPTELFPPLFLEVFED
Outline: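 Inhibition of T3-driven (0.4nM final) beta-lactamase reporter activity was measured over 0.59 nM to 92 uM compound after 18 h at 37 C. The cells were GripTite HEK293 TR-UAS-bla in charcoal/dextran-stripped serum, with CCF4 ratio read-out and IC50 from Hill fits.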

[7] = qHTS assay for small molecule agonists of the antioxidant response element (ARE) signaling pathway (AID 651741; active means well fitted activation curve with a large enough effect in the signal ratio; the % refers to the signal ratio; further: potency means the concentration at half of the fitted maximal effect; on activation: % of control where 0% means no effect)
Outline: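 Seeding 2,000 ARE-bla HepG2 cells per well preceded a 5 h incubation at 37 C/5% CO2 and a 16 h compound exposure at 37 C. Beta-lactamase reporter activity was then quantified by fluorescence after 2 h with LiveBLAzer B/G FRET substrate.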

[8] = qHTS assay for small molecule agonists of the antioxidant response element (ARE) signaling pathway measured by Nrf2-dependant transcriptional activity (AID 720636; active means well fitted curve in the direction sought with a large enough effect in the repeat runs; an effect the other way counts as inactive or inconclusive; further: % of control where 0% means no effect)
Outline: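 Nrf2-dependent transcription read as ONE-Glo luciferase signal from ARE-luc HepG2 reporter cells after 16 hr compound treatment at 37 C, 5% CO2, in assay medium with 1% dialyzed FBS.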

[9] = Primary qHTS for Huh7 cytotoxicity: counterscreen for inhibitors of MERS-S pseudotyped particle cell entry (AID 1479147); conditions: outcome: dose series up to 57.1 µM unless noted
[10] = Primary qHTS for inhibitors of MERS-S pseudo-typed particle cell entry (AID 1479149); conditions: outcome: dose series up to 57.1 µM unless noted; further: nearly all actives have a fitted effect of over 60% in size
[11] = Primary qHTS for Vero E6 cytotoxicity: counterscreen for inhibitors of SARS-S pseudo-typed particle cell entry (AID 1479150); conditions: outcome: dose series up to 57.1 µM unless noted
[12] = Cytotoxicity counterscreen for inhibitors of SARS-CoV-2 cell entry (AID 1645845); conditions: outcome: dose series up to 57.1 µM unless noted; further: nearly all actives have a fitted effect of over 50% in size
Outline: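 48 h compound treatment (after 1 h preincubation), HEK293-ACE2 cells, 37 C/5% CO2; ATP luminescence endpoint; normalized to cell wells and media blanks.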

[13] = Primary qHTS to identify inhibitors of SARS-CoV-2 cell entry (AID 1645846); conditions: SARS-CoV-2 pseudovirus cell entry assay, luminescence; activity change, negative = inhibition: at 57.1 µM (top of the series) unless noted; further: nearly all actives have a fitted effect of over 45% in size
Outline: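 Luminescence readout (Bright-Glo luciferase) 48 h after pseudoparticle addition. HEK293-ACE2 cells, 1500/well; compound pre-incubation 1 h; Normalized to spike PP and bald PP.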

[14] = KB-8-5-11 P-gp reporter qHTS against the NCATS DSHEA and TCM libraries (AID 1919977; active means well fitted curve in the direction sought with a large enough effect; an effect the other way counts as inactive or inconclusive; further: 0% is about no effect)
Outline: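 P-gp-overexpressing KB-8-5-11 cells (500/well) were plated in colchicine-free DMEM with 10% FBS, attached ~4 h, then exposed to substance titrations for ~72 h at 37C. Viability was read by CellTiter-Glo luminescence.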

O=C(O)CC(O)(CC(=O)O)C(=O)O
inactive and 54.5 µM (active): Potency [7]
-17.5%: activity change, negative = inhibition [13]
active: Potency [1] 50.1 µM
inactive: Potency [2] | activation [3] 1.56% | outcome [4] | Potency [5] | activity change % (negative = inhibition) [6] -10.8% and 10.6% | outcome [8] | Potency [9] | Potency [10] | Potency [11] | Potency [12] | Potency [14]

NS(=O)(=O)c1cc2c(cc1Cl)NC(Cc1ccccc1)NS2(=O)=O (centres undefined)
inactive: Potency [9] | Potency [10] | Potency [11] | Potency [12]
-16.2%: activity change, negative = inhibition [13]

CCCCC(C)(O)CC=C[C@H]1[C@H](O)CC(=O)[C@H]1CCCCCCC(=O)OC (some centres undefined)
inactive: Potency [9] | Potency [10] | Potency [11] | Potency [12] | Potency [13]

NCCC[C@H](NC(=O)[C@@H]1CCCN1C(=O)[C@@H]1CSSC[C@H](N)C(=O)N[C@@H](Cc2ccc(O)cc2)C(=O)N[C@@H](Cc2ccccc2)C(=O)N[C@@H](CCC(N)=O)C(=O)N[C@@H](CC(N)=O)C(=O)N1)C(=O)NCC(N)=O
-24.3%: activity change, negative = inhibition [13]
inactive: Potency [9] | Potency [10] | Potency [11] | Potency [12]

Oc1cc(O)cc(O)c1
inactive: Potency [9] | Potency [10] | Potency [11] | Potency [12]
-21.2%: activity change, negative = inhibition [13]

Cc1oc(-c2ccccc2)nc1CCOc1ccc(CC2C(=O)NOC2=O)cc1 (centres undefined)
inactive: Potency [9] | Potency [10] | Potency [11] | Potency [12]
-23.4%: activity change, negative = inhibition [13]
